Among all 5,500 compounds or so, about 2,000 (36%) were called active. About 18% were inconclusive and are not listed. Rule as the data show it: active = normalized growth mostly below about 0.91 (no sharp cut-off); inconclusive = no clear call, values can overlap the other calls; inactive = mostly above about 0.92. Some of the results follow.
Experiment: chemical genetic growth profiling, strain panel (AID 1159580);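 also: tested at 20 µM; growth read once vehicle control cultures reached saturation at 30 °C; 1 = growth at the plate median or of vehicle wells; lower values mean less growth of the strain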
Conditions: growth OD
[1] = S. cerevisiae deletion strains, locus YGR078C, strain PAC10, hits give low values
[2] = S. cerevisiae deletion strains, locus YJR075W, strain HOC1, hits give low values
[3] = S. cerevisiae deletion strains, locus YMR307W, strain GAS1, hits give low values
[4] = S. cerevisiae deletion strains, locus YNL153C, strain GIM3, hits give low values
[5] = S. cerevisiae deletion strains, locus YNL322C, strain KRE1, hits give low values
[6] = S. cerevisiae deletion strains, locus YPL241C, strain CIN2, hits give low values

Measured: normalized growth

CC(C)(Sc1ccc(CCN(CCCCC2CCCCC2)C(=O)NC2CCCCC2)cc1)C(=O)O
inactive: S. cerevisiae deletion strains, locus YAL040C, strain CLN3, hits give low values 1.06 | S. cerevisiae deletion strains, locus YCL061C, strain MRC1 (second series), hits give low values 0.994 | S. cerevisiae deletion strains, locus YDR363W, strain ESC2, hits give low values 1.01 | S. cerevisiae deletion strains, locus YER002W, strain NOP16, hits give low values 1.01 | [1] 1.03 | [2] 1.01 | [3] 0.994 | [4] 0.986 | S. cerevisiae deletion strains, locus YNL175C, strain NOP13, hits give low values 1.01 | S. cerevisiae deletion strains, locus YNL197C, strain WHI3, hits give low values 1.02 | S. cerevisiae deletion strains, locus YNL224C, strain SQS1, hits give low values 1 | [5] 0.994 | S. cerevisiae deletion strains, locus YOR083W, strain WHI5 (second series), hits give low values 0.98 | [6] 1

CC(C)(C)S(=O)(=O)/C(C#N)=C/c1ccc(F)cc1F
inactive: S. cerevisiae deletion strains, locus YAL013W, strain DEP1, hits give low values 0.995 | S. cerevisiae deletion strains, locus YBR229C, strain ROT2, hits give low values 0.999 | S. cerevisiae deletion strains, locus YDL101C, strain DUN1, hits give low values 1 | S. cerevisiae deletion strains, locus YDL134C, strain PPH21, hits give low values 1.01 | S. cerevisiae deletion strains, locus YDR150W, strain NUM1, hits give low values 0.947 | S. cerevisiae deletion strains, locus YEL061C, strain CIN8, hits give low values 1.02 | [1] 0.999 | S. cerevisiae deletion strains, locus YHR030C, strain SLT2, hits give low values 1.08 | S. cerevisiae deletion strains, locus YHR087W, strain rtc3, hits give low values 1.01 | S. cerevisiae deletion strains, locus YJL187C, strain SWE1, hits give low values 1 | S. cerevisiae deletion strains, locus YJR043C, strain POL32, hits give low values 1.01 | [2] 0.987 | S. cerevisiae deletion strains, locus YKL190W, strain CNB1, hits give low values 1.02 | S. cerevisiae deletion strains, locus YLR039C, strain RIC1, hits give low values 0.962 | S. cerevisiae deletion strains, locus YLR058C, strain SHM2 (second series), hits give low values 0.987 | S. cerevisiae deletion strains, locus YLR085C, strain ARP6, hits give low values 1.06 | S. cerevisiae deletion strains, locus YLR262C, strain YPT6, hits give low values 0.954 | S. cerevisiae deletion strains, locus YML094W, strain GIM5, hits give low values 1.03 | S. cerevisiae deletion strains, locus YMR219W, strain ESC1, hits give low values 0.989 | S. cerevisiae deletion strains, locus YMR263W, strain SAP30, hits give low values 0.977 | [3] 1.01 | S. cerevisiae deletion strains, locus YNL128W, strain TEP1, hits give low values 1.01 | [4] 1.01 | S. cerevisiae deletion strains, locus YNL298W, strain CLA4 (second series), hits give low values 1.03 | [5] 0.994 | S. cerevisiae deletion strains, locus YNR030W, strain Alg12, hits give low values 1.01 | S. cerevisiae deletion strains, locus YPL055C, strain LGE1, hits give low values 0.919 | [6] 1.03 | S. cerevisiae deletion strains, locus YPR135W, strain CTF4, hits give low values 1.05 | S. cerevisiae strains, strain wild type, hits give low values 1.03
